Screens: PubChem, Broad Institute
DENV2 CPE rescue – inhibitors of DENV2 cytopathic effect, primary screen, cell-based, plate reader, single concentration. DENV2-infected cells, cytopathic effect rescue. CPE inhibition, % at 9.99 µM. 350,000 compounds, 1.7% hits. AID 651640, 2012; in the data active means CPE inhibition above about 20%, passing the limit was not always enough; inconclusive means no clear call, values can overlap the other calls; tested in BHK-21 cells;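 further: 0% = median of neutral control wells and 100% = median of positive control wells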
FGF22 binding – binders of human FGF22 protein, primary screen, FGF22 synaptogenesis inhibitor project, biophysical, thermal shift, single point. recombinant FGF22 thermal shift, SYPRO orange fluorescence; percent of sucrose octasulfate shift, DMSO zero. activity (Tm shift, normalised), % at 9.99 µM. 340,000 compounds, 1.5% hits. AID 651658, 2012;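 active means mean Tm shift, scaled 0 neutral to 100 positive control, at about 1.3% or above, every replicate too, limit read from the data; inconclusive means no clear call, values can overlap the other calls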
RAD52 inh – RAD52 DNA annealing inhibitors, primary screen, biochemical, FRET, single point, set 2; 360,000 compounds, 0.46% hits; inhibition, % at 18.7 µM; AID 651710, 2012; recombinant RAD52 DNA annealing, FRET fluorescence;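 active means every replicate showing at least 50% inhibition; inconclusive means mean inhibition at least 50% but not in every replicate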
ERAP1 HTS inh – human ERAP1 aminopeptidase inhibitors, primary screen, biochemical, single point, plate reader; 340,000 compounds, 0.15% hits; inhibition, % at 10.7 µM; Endoplasmic reticulum aminopeptidase 1 (Homo sapiens), Q9NZ08; recombinant ERAP1, Leu-AMC fluorescence, 60 min; AID 652197, 2013;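 active means mean replicate inhibition of at least 30%, or all replicates individually reaching that 30% level; inactive means mean below 30% and not every replicate reaching it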;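 further: 0% = neutral control wells and 100% = L-leucinethiol positive control wells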
AF4-AF9 inh – inhibitors of AF4 peptide binding to AF9, primary screen, biochemical, AlphaScreen, biotin-AF4 peptide, FLAG-AF9, single point; 350,000 compounds, 0.47% hits; Protein AF-9 (Homo sapiens), P42568; inhibition, % at 10 µM; AID 651704, 2012;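 active means every replicate reaching a set inhibition limit, whatever the replicate mean, cut at about 25% in these data; inconclusive means mean inhibition reaches that limit but some replicates miss it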;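 further: 0% = plate neutral control median and 100% = total signal loss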
The depositor's hits bear a star; ? = inconclusive; . = no result given. Sampled rows, rich in hits. Any-hit rate of the full collection: about 4%.

SMILES | DENV2 CPE rescue | FGF22 binding | RAD52 inh | ERAP1 HTS inh | AF4-AF9 inh
O=C(Cc1ccccn1)N1CCCCN2[C@@H](CO)[C@@H](c3ccc(-c4ccccc4F)cc3)[C@@H]2C1 | 0 | 0 | -3 | 0 | -3
CCCN1CCc2cc(O)cc3c2[C@H]1Cc1ccc(O)c(O)c1-3 | 4 | -1 | 96* | -19 | ?
Cc1cc(OCC(=O)NCc2ccncc2)c2c3c(c(=O)oc2c1)CCC3 | 7 | 0 | -18 | 0 | 1
O=C(Cc1ccccc1)N1CCCCN2[C@H](CO)[C@H](c3ccc(C#CC4(O)CCCC4)cc3)[C@H]2C1 | -3 | 1 | 8 | 3 | -6
CC(C)(Cl)[N+](=O)[O-] | 130* | 0 | -15 | -5 | .
CC(CN1CCOCC1)C(C#N)(c1ccccc1)c1ccccc1 (stereo not given) | 12 | 43* | -10 | 1 | 3
c1ccc(C2CC2)c(OCC2=NCCN2)c1 | 75* | 0 | 4 | 0 | -1
COc1cc2c(cc1O)C[C@H]1c3c(cc(O)c(OC)c3-2)CCN1C | -14 | -1 | 36 | -3 | 2
C/C=C/c1ccc2c(c1)OCO2 | 20* | 0 | -20 | -6 | .
Fc1ccc(C(OCCN2CCN(CCCc3ccccc3)CC2)c2ccc(F)cc2)cc1 | -6 | 0 | 25 | -10 | 29*
COC(=O)C1=C(c2c(C)noc2C)C[C@@H]2CC[C@H]1N2C(=O)NC1CC1 | -16 | 0 | -20 | 0 | .
Cc1cc(OCC(=O)NC(Cc2ccc(Cl)cc2)C(=O)O)c2c3c(c(=O)oc2c1)CCCC3 (stereo not given) | 0 | 1 | -9 | 31* | 1
CCC(=O)N1[C@@H]2c3ccc(-c4ccc(F)cc4)c(=O)n3C[C@H]1[C@H](CO)[C@H]2C(=O)OC | -2 | 0 | 4 | 0 | -1
C=CCC1(CC)C(=O)NC(=S)NC1=O | ? | 0 | -5 | 3 | -3
Cc1cc(OCc2ccc([N+](=O)[O-])cc2)c2c3c(c(=O)oc2c1)CCCC3 | 151* | 0 | 0 | 3 | 2
CC(=O)c1ccc2c(c1)OCO2 | 4 | 0 | 14 | 3 | -9
COC(=O)[C@@H]1[C@@H](CO)[C@@H]2Cn3c(ccc(-c4ccccc4)c3=O)[C@H]1N2CCc1ccccc1 | 5 | 0 | 10 | -1 | -1
COC(=O)[C@@H]1[C@@H](CO)[C@@H]2Cn3c(ccc(-c4ccncc4)c3=O)[C@H]1N2CCc1ccccc1 | 107* | 0 | -6 | 0 | -1
CN1[C@@H]2c3cccc(=O)n3C[C@H]1[C@H](CO)[C@H]2C(=O)NCC1CC1 | 0 | 0 | -2 | 4 | 0
O=C1CNC[C@@H]2[C@H](c3ccc(Br)cc3)[C@H](CO)N12 | 10 | 0 | 2 | -6 | -6
O=C(Cc1cccnc1)N1CCCCN2[C@H](CO)[C@H](c3ccc(C#CC4(O)CCCC4)cc3)[C@H]2C1 | 3 | 0 | -6 | 3 | -10
CN(C)C(=O)[C@H]1[C@H](CO)[C@H]2Cn3c(cccc3=O)[C@@H]1N2CC1CC1 | -4 | 0 | -2 | 4 | -6
CC(CN1CCOCC1)OC(=O)Cc1ccccc1 (stereo not given) | -4 | 0 | -3 | -4 | -6
C=C(C)CC1(CC)C(=O)NC(=S)NC1=O | -4 | 44* | 11 | 3 | -2
O=C(Cc1ccccc1)N1CCCCN2[C@H](CO)[C@H](c3ccc(C#Cc4ccccc4)cc3)[C@@H]2C1 | 0 | 1 | -12 | -3 | -7
CCC(C)c1cnc(CC(C)C)c(=O)n1O (stereo not given) | 59* | 0 | -5 | -2 | -2
Cc1ccccc1N | -19 | 0 | -11 | 0 | .
CC=Cc1ccc2n(c1=O)C[C@@H]1[C@@H](CO)[C@H](C(=O)OC)[C@H]2N1CC1CCCC1 (mixture of isomers) | -2 | . | 7 | 0 | -1
Cc1ccc(N)c(C)c1 | 82* | 0 | -18 | -5 | .
CN1CCc2cc(O)cc3c2[C@H]1Cc1ccc(O)c(O)c1-3 | 2 | -1 | 95* | -26 | 18
